NCF1 inh – p47phox/p22phox peptide binding inhibitors, primary screen, biochemical, uHTS, NADPH oxidase regulatory subunit; Neutrophil cytosol factor 1 (Homo sapiens), P14598; fluorescence polarization, 2 h; inhibition, % at 24.7 µM; actives 0.53% (n = 220,000);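 active means inhibition above about 30%, limit read from the data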;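 further: 0% = p47phox with labelled peptide and 100% = labelled peptide alone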
Target sequence (P14598 whole entry, looked up): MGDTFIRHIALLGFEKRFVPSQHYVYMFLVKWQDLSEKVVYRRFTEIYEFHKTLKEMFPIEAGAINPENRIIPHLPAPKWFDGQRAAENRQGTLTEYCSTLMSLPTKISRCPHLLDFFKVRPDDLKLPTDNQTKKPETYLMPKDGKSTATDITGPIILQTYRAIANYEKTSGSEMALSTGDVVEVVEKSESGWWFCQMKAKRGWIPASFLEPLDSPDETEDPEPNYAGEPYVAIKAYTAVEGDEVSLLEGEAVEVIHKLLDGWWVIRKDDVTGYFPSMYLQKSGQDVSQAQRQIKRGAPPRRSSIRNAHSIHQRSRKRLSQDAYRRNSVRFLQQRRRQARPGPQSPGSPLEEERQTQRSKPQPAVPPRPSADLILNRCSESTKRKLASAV
14-3-3 Bad inh – inhibitors of 14-3-3 zeta/Bad binding, primary screen, biochemical, TR-FRET, bovine 14-3-3 zeta; 14-3-3 protein zeta/delta (Bos taurus), P63103; TR-FRET 14-3-3zeta/Dy647-pBad peptide displacement, 1 h; inhibition, % at 21.7 µM; actives 0.71% (n = 220,000); AID 781, 2007;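 active means inhibition above about 70%, limit read from the data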;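 further: 0% = full 14-3-3 plus peptide FRET controls and 100% = background without 14-3-3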
Target sequence (P63103 whole entry, looked up): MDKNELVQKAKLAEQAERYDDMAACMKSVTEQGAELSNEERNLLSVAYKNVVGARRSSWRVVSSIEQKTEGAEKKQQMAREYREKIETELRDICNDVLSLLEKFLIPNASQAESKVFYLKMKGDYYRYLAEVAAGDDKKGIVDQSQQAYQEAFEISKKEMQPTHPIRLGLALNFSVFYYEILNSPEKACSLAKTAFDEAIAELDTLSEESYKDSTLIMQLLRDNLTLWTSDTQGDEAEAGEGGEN
Mcl-1 Bim block – inhibitors of Bim peptide binding to Mcl-1, primary screen, biochemical, bead-based flow cytometry, multiplex; Induced myeloid leukemia cell differentiation protein Mcl-1 (Homo sapiens), Q07820; Bim peptide-Mcl-1 binding; inhibition, % at 10 µM; actives 0.1% (n = 190,000); in the data active means inhibition above about 40%;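 further: 0% = no compound tracer wells and 100% = peptide blocker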
Mcl1-Bid inh – Mcl-1/Bid binding inhibitors, primary screen, biochemical, TR-FRET, 1536-well. inhibition, % at 21.7 µM. TR-FRET Mcl-1/Bid-Dy647 peptide binding. Induced myeloid leukemia cell differentiation protein Mcl-1 (Homo sapiens), Q07820. actives 0.97% (n = 220,000);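 active means compounds that cut the binding signal by more than half at the single screening dose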;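 further: His-tagged Mcl-1 with europium anti-His antibody binding Bid BH3 peptide; 0% = Mcl-1 plus peptide wells and 100% = peptide-only wells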
Mcl1 Noxa PPI – Mcl-1/Noxa binding inhibitors, primary screen, biochemical, TR-FRET, 1536-well | TR-FRET Mcl-1/Noxa peptide binding, 2 h | AID 1022, 2008 | inhibition, % at 21.7 µM | actives 1.5% (n = 220,000) | Induced myeloid leukemia cell differentiation protein Mcl-1 (Homo sapiens), Q07820;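 active means compounds that cut the protein-peptide binding signal by more than 50% relative to plate controls in a single-dose test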;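 further: His-tagged Mcl-1 with rhodamine Noxa BH3 peptide and terbium anti-His antibody; 0% = Mcl-1 plus Noxa peptide wells and 100% = peptide-only wells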
Starred values were filed as active, the others as inactive; nt = no result given; + = active, no number; [ ] = another dose, or the depositor's remark. This is a sample that favours compounds with a hit; in the whole collection about 3.1% have one here.

SMILES | NCF1 inh | 14-3-3 Bad inh | Mcl-1 Bim block | Mcl1-Bid inh | Mcl1 Noxa PPI
CC(C)CC1c2[nH]c3ccccc3c2CCN1C(=O)C1CCOCC1 (stereo not drawn) | -5 | -8 | -2 | -109 | 0
CCOC(=O)c1ccc(NC(=O)CSc2nnc(Cn3c(=O)sc4ccccc43)n2C)cc1 | + | 4 | -3 | 6 | -7
O=[N+]([O-])c1ccc(-c2cnc[nH]2)cc1 | -8 | 3 | nt | -28 | 47
CCSc1nnc2c(n1)OC(c1ccc(C(=O)O)cc1)N(C(C)=O)c1ccccc1-2 (stereo not drawn) | -7 | 3 | -1 | -5 | 7
O=C(Nc1ccccc1)c1snc2c(=O)[nH]cnc12 | -7 | 2 | 16 | -4 | -2
O=C(c1ccco1)[C@@H]1[C@@H]2C(=O)N(c3ccc(F)cc3)C(=O)[C@@H]2[C@H]2C=Cc3ccccc3N21 | 17 | 89*[fluorescence artefact?] | 5 | 24 | 73*
Cc1ccc2c(CC(=O)OCc3csc(C)n3)coc2c1 | -5 | 12 | -4 | -10 | 14
CCn1c(-c2ccco2)n[nH]c1=S | -7 | -1 | 1 | 1 | 23
O=[N+]([O-])c1ccc(Cl)c(-c2ccc(/C=N/c3c(-c4ccco4)nc4ccccn34)o2)c1 | 3 | 46 | 2 | 55* | 41
N#C/C(=C1\CCCN1)c1nc2ccccc2c(=O)[nH]1 | -12 | 6 | 0 | 5 | 15
O=C(N/N=C\c1c(O)ccc2ccccc12)c1ccc(Cn2cccn2)o1 | -14 | -18 | 0 | -70 | 51*
Cc1cc(C)n2c(SC/C(O)=C(\C#N)c3nc4ccccc4[nH]3)nnc2n1 | -19 | -5 | -1 | -7 | 86*
N#Cc1cccc(NC(=O)CSc2ccc3c4c(cccc24)C(=O)c2ccccc2-3)c1 | 40* | 52 | -1 | 74* | 22
Cc1ccc2c(n1)sc1c(-c3ccc(Br)cc3)c(C#N)c(N)nc12 | -36 | 61 | 2 | 46 | -11
Cc1noc(NS(=O)(=O)c2ccc(NC(=O)c3ccc(N4C(=O)c5ccccc5C4=O)cc3)cc2)c1C | -21 | -5 | 0 | -27 | 0
O=C(CN1CCCc2ccccc21)N1CCc2ccccc21 | 2 | -5 | nt | -24 | 11
CSc1nc(NCc2ccco2)c2sc3nc(C(C)C)c4c(c3c2n1)CC(C)(C)OC4 | -55 | -6 | 1 | -6 | -41
Cc1nn(-c2ccccc2)c(C)c1/C=N/n1c(-c2ccc(Cl)cc2)n[nH]c1=S | 5 | 39 | -6 | 22 | 53*
Nc1scc2c(C(=O)N/N=C/c3ccc(Cl)cc3)nn(-c3ccccc3)c(=O)c12 | -12 | -3 | 1 | 4 | 94*
c1ccc2oc(-c3csc(NCC4CCCO4)n3)cc2c1 (stereo not drawn) | -5 | -8 | 0 | -44 | 9
CCOc1ccc(-c2nc(N)ncc2-c2ccccc2)c(O)c1 | -7 | 14 | -2 | 51* | 26
CCOC(=O)c1ccc(N=Nc2c(C)c(C#N)c(O)[nH]c2=O)cc1 | 0 | 6 | -2 | -22 | 88*
c1ccc(C2=Nc3ccccc3SC2c2nc3ccccc3[nH]2)cc1 (stereo not drawn) | -11 | -2 | -5 | 10 | 27
CN1CCN(c2ccc([N+](=O)[O-])cc2/C=N/NC(=O)c2cccc([N+](=O)[O-])c2)CC1 | 1 | -4 | -3 | 0 | 91*
CC(C)(C)n1nnnc1C(c1ccccc1)N1CCc2ccccc2C1 (stereo not drawn) | -11 | -4 | -2 | -20 | -4
SMILES | NCF1 inh | 14-3-3 Bad inh | Mcl-1 Bim block | Mcl1-Bid inh | Mcl1 Noxa PPI
NNC(=O)c1ncoc1-c1ccc(Cl)cc1 | -13 | -4 | nt | -13 | 7
CCOC(=O)CNC(=O)c1ccc(SCC)cc1 | -11 | -7 | nt | -8 | -1
CC(=O)Nc1ccc(C(=O)OCC(=O)NC(=O)NC2CCCCC2)cc1 | 133* | -9 | 0 | -11 | 16
O=C(CN1C(=O)CSc2ccc(S(=O)(=O)N3CCOCC3)cc21)NCc1cccnc1 | 6 | -2 | -6 | -7 | 54*
COc1ccc(N2C(=O)C3CCCN3C2c2cc(OC)c(OC)c(OC)c2)cc1 (stereo not drawn) | 35* | 12 | -1 | -25 | -28
Cc1ccc(CNC(=O)CCS(=O)(=O)c2ccc(Br)cc2)cc1 | -7 | 96* | -1 | -90 | 5
O=S1(=O)c2ccccc2N=NN1Cc1ccc(Cl)c(Cl)c1 | 15 | 45 | -3 | 48 | 77*
Cc1ccc(CN2CCN(/N=C/c3ccc(C)s3)CC2)cc1 | -11 | -11 | -4 | -42 | 8
COc1cccc(CNC(=O)CSCc2cnn(-c3ccccc3)c2-n2cccc2)c1OC | -3 | 20 | -1 | 72* | 0
C=CCn1c(C)cc(C(=O)CSc2nc3ccccc3c(=O)[nH]2)c1C | -23 | -23 | 0 | -68 | -1
CCN(CC)C(=O)COC(=O)c1cc(-c2ccco2)nc2ccccc12 | 46* | 24 | 3 | -40 | 90*
CC(=O)NCCCc1nc2ccccc2n1Cc1c(F)cccc1Cl | -6 | 2 | nt | -14 | -14
O=c1c(CN2CCN(Cc3ccccc3)CC2)coc2ccc(Cl)cc12 | 3 | 72* | -2 | 93* | 15
CNCc1ccccc1Sc1cc(O)ccc1O | 5 | 57 | -2 | 40 | 99*
Cc1ccc(NC(=O)CN2CCCN(S(=O)(=O)c3ccc(Br)s3)CC2)cc1 | -16 | -9 | 0 | 4 | 0
C=C(C)C(=O)Nc1cccc(C2=NOC3(C2)C[C@@H](C(N)=O)N(C(=O)CC(c2ccccc2)c2ccccc2)C3)c1 (stereo partly drawn) | -24 | 29 | nt | -56 | 56*
CN(C)c1ccc(N/C(N)=N/c2nc(C(F)(F)F)cc(C(F)(F)F)n2)cc1 | 1 | -14 | 1 | -51 | 61*
CN1CCN(c2ccc([N+](=O)[O-])cc2NC(=O)c2ccccc2)CC1 | -3 | 77* | 0 | -32 | 13
CCN(CC)S(=O)(=O)c1ccc2c(c1)nc(CCC(=O)Nc1ccc3c(c1)OCO3)n2CC | -1 | 6 | -3 | -50 | 26
CCOC(=O)N1CCN(c2nc(C)c3c(n2)CCCC3=O)CC1 | -4 | -9 | 0 | 71* | 27
CCN(CC)c1ccc(NC(=O)c2cc3ccccc3o2)c(C)c1 | -9 | 54 | -2 | -13 | 51*
CC12CCC(C(=O)N3CCN(Cc4ccccc4)CC3)(OC1=O)C2(C)C (stereo not drawn) | 32* | -7 | -1 | -14 | -3
Cc1ccsc1/C=C/C1=Cc2c(sc(NC(=O)CSc3n[nH]c(N)n3)c2C#N)C(C)(C)C1 | 21 | -1 | 3 | -25 | 89*

High-throughput results as filed in PubChem BioAssay.
